This test concerns LXRb homodimer (NR concentration 270 nM). Put plainly: PBM binding z-score (relative to random genomic background probes); higher = stronger binding; sequences stand for … in GC…GCGATTGACAGCGTAGAATGAAGG
Summed up:
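Probes were double-stranded and carried 34-nt variable regions with direct-repeat seeds, single-nucleotide variants, half-site ablations and random human genomic background sequences, printed on custom Agilent 4×180K protein-binding microarrays. Arrays were incubated 1 h with ligand-free nuclear receptor dimers in PBS pH 7.4, 2% milk, 0.02% Triton X-100, 1 mM DTT, 0.2 mg/mL BSA and 0.4 mg/ml salmon testes DNA. Antibodies against each partner (one per run) detected binding, and scanned fluorescence was regression-normalized. Binding z-scores use the random background probes as reference.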
For TCGAGTAGGTTAGGGGCATTCACAATGGCGTCGA, the PBM binding z-score was -0.112.
TCAAATAGGTAAACAGGTGAAAGTCCGTAAGTTA displayed a PBM binding z-score of -0.112.
The sequence CTACCAAGGTGAACAAGGTCGGTGATTACTATTC gave a PBM binding z-score of -0.54.
The sequence GCATATAGGTAATACAAGGTGAATGTCCGATTGT yielded a PBM binding z-score of -0.289.
The sequence CATCAAAGTTCAAGGTAACGTAACAGAAAGCAGC returned a PBM binding z-score of 2.13.
Take ATATGTAGGTTAGCTGGGATCATTCAGACTAGGC: the PBM binding z-score was 0.181.
In turn, ACTTACGGTTCAACGAGGTTATAGCACGCGTATA yielded a PBM binding z-score of 0.606.
CCTACTCGGCCAAAGGTCATTGATTCCAATGCTC gave a PBM binding z-score of 1.98.
As to CCTAGTTGGTCAGGAGGTGACACACCGGATATGA, the PBM binding z-score is -0.0582.
As for TGACCAAGGTGAAGGTCGTTGATCCCTCTGTAGA, the figure is -1.14; as for GGAACGAGGGCATACGAGTTGATAGCATGGCGAT, -0.795.
The same measure for TCTATTAGTTGAAGGGCGACCGACGAGTCCGTTT: 0.384; for TCTTGTAGATCAAGCAGGTTGAGAAAGCCTGAGT: -0.57.
As for ACAGACAGGTGATGAATGTAACTCAGGCTATCAT, the figure is -0.131.
In the case of AGAATGAGGTTACCACAGATCAGGGAAACGCTTG, the PBM binding z-score is -0.518.
As for ACAGACAGGTGAGGAAGGTAACTCAGGCTATCAT, the figure is -0.143.
In turn, GATACAGGGTCAAGCCCAGAGTACGCGTATTGAT registered a PBM binding z-score of -0.376.
CCTTACGGGTCAAGGCTATAGCACGGGTGGTACG had a PBM binding z-score of -0.119.
The same measure for CCTAGTTGGTCAGTAGGTCACACACCGGATATGA: 0.533.
As for AATCGGAGGACAAAGGTCAGAGCTACGCCAGTGA, the PBM binding z-score amounted to 0.469.
The same measure for CAAACTAGGTCAAGAGGACAAAGTCCGCTTCCCG: 0.143.
As for CCTAGCAGGCCAGGGTCATTCAAGCATTTCGCTT, the figure is -0.65.
In the case of CCTCCTGGGCCAAGGTCATTGATCAGTCAAAGCA, the PBM binding z-score was -0.68.
The sequence ATCTCTGGGTAAAGTTCAGTGAAAGATCGATAGA yielded a PBM binding z-score of 1.23.
For CTCGAAAGGTTGTGCTCAGGTGAGTATACCAAAC, the PBM binding z-score is -0.313.
As for ATCGAAAGGTCGTGAGGTGAGTATTCAGAAAGGC, the figure is 0.35; as for AGAATGAGGTTACCAACGATCAGGGAAACGCTTG, -0.375.
The same measure for TCATCTAGGTAAAAGGTGAAAGTCGGTGTGGTAA: 0.11.
As for TCTAGCAGGCCAGAGGGTCTCTCAAGAGGTACGG, the figure is -1.71; as for CAAACTAGGTCACCGGAAGGTCACAGTCCGCATG, 1.26; as for ATCTCTAGGAAAAAGTTCAGTGAATCCCGAGGAT, 0.735.
In turn, TCTAGTTGGTTAAAGGTCACACACTCGAAATGCG displayed a PBM binding z-score of 2.22.
Regarding CGTCGAAGGTCAAGGTCAGTGAAAGAGACTCGAA, the PBM binding z-score was 0.681.
As for CCGACTGGGGCAAGGTTACCAGAACGCACAGCCA, the figure is -1.15.
TCTTGTAGATCAAAGGTGAAGAAAGCCGAAGCCT had a PBM binding z-score of -0.372.
The same measure for ATATGTAGGTTAGCTGGGGTCATTCGGACTAGGC: 1.58.
As for TCTCGGAGGACTCGAAGGTCAGAGCTTTCCAGAG, the figure is -1.14; as for CCGAGTAGGTGATGGGGCATTCAGGCAACGGTGA, -1.01; as for TCGAGTAGGGTAGGGGCATTCAGAATGGCGTCGA, 1.6.
As for TCATATACGTAAAAGGTGAAAGTCGGTGTGGTAA, the figure is 0.467.

For the origin of these results see the supplement of paper PMC6555819.
